Holding throughout (conditions): Compound concentration 20.0 uM
For experiment [1], the target named is Tyrosine-protein kinase ABL1 (Homo sapiens) (UniProt P00519).
Experiment [2] deals with Bromodomain-containing protein 4 (Homo sapiens) (UniProt O60885).
Experiment [3] deals with Cyclin-dependent kinase 2 (Homo sapiens) (UniProt P24941).
In experiment [4] the target is Casein kinase I isoform delta (Homo sapiens) (UniProt P48730).
Experiment [5] concerns the target Glycogen synthase kinase-3 beta (Homo sapiens) (UniProt P49841).
Experiment [6] has as its target Mitogen-activated protein kinase 1 (Homo sapiens) (UniProt P28482).
For experiment [7], the target named is T1, Aurora kinase A (Homo sapiens) (UniProt O14965).
T1 sequence (whole entry): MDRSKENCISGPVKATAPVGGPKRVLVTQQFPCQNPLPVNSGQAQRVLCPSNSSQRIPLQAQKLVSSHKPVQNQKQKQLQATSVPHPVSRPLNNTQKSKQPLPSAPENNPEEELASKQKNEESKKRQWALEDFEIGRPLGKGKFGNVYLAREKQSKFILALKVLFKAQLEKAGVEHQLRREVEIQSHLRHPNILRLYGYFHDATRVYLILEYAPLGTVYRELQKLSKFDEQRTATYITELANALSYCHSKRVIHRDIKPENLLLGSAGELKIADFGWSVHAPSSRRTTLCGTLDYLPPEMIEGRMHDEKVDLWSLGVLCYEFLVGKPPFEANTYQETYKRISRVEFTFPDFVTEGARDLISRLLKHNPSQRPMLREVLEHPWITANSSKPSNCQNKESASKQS

Experiment [8] concerns the target T2, Transcription intermediary factor 1-alpha (Homo sapiens) (UniProt O15164).
T2 sequence (whole entry): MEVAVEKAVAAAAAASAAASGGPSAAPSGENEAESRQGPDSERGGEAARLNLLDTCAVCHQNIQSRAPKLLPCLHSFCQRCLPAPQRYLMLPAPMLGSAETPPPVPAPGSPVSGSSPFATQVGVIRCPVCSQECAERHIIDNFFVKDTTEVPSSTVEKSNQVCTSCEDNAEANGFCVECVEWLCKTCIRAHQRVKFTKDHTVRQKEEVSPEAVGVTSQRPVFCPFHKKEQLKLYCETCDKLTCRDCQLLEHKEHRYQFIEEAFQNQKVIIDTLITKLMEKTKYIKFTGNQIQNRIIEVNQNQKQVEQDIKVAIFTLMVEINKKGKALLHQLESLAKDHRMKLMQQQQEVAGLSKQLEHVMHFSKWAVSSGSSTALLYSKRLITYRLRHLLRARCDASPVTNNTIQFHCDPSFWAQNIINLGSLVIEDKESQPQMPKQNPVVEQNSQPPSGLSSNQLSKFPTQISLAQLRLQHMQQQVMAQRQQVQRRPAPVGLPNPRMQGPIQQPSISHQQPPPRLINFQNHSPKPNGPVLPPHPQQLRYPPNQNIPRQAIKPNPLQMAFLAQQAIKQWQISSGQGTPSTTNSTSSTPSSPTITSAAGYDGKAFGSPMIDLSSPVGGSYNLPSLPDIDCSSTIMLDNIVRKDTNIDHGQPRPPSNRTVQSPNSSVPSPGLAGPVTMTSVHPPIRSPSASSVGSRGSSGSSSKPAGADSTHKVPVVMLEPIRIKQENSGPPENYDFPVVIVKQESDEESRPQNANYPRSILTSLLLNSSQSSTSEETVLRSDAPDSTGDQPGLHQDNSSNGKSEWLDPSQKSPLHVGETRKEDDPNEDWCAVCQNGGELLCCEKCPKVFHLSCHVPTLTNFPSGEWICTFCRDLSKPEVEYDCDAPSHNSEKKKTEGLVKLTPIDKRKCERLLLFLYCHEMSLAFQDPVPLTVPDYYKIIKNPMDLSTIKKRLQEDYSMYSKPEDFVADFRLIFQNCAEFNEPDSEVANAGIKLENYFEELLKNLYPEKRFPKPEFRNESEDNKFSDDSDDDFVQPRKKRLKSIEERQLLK

Sequence of Mitogen-activated protein kinase 1 (Homo sapiens) (P28482 whole entry): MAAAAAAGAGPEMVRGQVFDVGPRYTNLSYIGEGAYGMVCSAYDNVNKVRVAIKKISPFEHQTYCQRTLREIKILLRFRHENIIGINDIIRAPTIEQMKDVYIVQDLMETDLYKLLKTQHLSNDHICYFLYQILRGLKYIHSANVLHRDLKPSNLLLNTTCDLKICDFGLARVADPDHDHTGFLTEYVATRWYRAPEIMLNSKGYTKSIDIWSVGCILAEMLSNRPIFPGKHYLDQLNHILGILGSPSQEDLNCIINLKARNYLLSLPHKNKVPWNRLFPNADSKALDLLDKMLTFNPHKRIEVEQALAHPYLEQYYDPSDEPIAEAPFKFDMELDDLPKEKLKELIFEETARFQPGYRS
Sequence of Glycogen synthase kinase-3 beta (Homo sapiens) (P49841 whole entry, looked up): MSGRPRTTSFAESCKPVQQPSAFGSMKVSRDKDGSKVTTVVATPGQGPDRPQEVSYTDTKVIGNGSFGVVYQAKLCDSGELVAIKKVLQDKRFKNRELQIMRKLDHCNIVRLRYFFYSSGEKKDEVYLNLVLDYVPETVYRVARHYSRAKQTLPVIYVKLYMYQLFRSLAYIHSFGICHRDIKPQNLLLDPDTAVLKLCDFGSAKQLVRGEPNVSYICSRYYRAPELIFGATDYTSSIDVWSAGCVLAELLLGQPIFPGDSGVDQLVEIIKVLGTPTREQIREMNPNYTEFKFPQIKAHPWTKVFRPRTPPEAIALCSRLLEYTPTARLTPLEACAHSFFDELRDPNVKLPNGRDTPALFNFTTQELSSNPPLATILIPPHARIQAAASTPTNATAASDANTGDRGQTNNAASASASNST
Sequence of Casein kinase I isoform delta (Homo sapiens) (P48730 whole entry, looked up, canonical isoform): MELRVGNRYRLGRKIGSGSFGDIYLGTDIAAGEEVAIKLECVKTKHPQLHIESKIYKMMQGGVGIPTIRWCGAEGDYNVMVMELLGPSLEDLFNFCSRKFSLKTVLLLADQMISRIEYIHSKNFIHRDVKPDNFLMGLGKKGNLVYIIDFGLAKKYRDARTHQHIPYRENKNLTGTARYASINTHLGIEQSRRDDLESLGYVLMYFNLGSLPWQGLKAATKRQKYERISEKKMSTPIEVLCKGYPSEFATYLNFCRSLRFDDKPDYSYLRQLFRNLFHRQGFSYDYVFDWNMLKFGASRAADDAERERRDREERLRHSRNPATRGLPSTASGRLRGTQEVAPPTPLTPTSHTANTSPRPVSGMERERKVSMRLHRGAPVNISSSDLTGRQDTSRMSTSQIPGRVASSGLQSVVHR
Sequence of Tyrosine-protein kinase ABL1 (Homo sapiens) (P00519 whole entry): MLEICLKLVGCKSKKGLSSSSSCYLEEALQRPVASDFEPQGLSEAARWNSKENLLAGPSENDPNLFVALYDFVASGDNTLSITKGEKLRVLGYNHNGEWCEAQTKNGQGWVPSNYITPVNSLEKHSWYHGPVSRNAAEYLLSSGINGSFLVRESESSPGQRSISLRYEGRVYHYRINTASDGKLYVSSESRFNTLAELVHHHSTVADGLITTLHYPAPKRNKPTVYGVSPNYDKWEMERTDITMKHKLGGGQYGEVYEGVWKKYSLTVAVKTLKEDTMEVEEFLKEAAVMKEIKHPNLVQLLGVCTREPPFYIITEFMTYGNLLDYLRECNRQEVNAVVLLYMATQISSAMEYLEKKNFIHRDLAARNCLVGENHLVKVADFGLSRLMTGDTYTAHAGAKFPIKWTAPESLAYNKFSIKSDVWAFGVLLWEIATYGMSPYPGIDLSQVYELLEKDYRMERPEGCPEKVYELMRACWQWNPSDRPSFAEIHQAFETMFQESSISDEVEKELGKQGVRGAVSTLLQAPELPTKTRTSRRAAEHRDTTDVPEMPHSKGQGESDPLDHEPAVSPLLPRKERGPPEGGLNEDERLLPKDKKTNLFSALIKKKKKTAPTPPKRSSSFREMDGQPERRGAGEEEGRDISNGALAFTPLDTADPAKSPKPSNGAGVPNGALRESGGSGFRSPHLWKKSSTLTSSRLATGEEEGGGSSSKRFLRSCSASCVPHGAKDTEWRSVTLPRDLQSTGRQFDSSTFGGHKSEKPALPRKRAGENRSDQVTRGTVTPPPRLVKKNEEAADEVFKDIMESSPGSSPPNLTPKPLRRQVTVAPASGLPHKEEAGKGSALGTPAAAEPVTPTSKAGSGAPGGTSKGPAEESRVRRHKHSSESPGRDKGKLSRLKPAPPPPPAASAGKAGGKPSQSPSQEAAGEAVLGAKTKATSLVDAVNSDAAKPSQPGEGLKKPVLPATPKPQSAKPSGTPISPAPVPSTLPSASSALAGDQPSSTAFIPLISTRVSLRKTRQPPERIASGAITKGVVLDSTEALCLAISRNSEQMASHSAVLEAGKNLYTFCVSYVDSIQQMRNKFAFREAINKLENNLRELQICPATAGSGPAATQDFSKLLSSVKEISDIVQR

As to `CCn1ncc2c(NC3CCOCC3)c(-c3nnc(Cc4sc(C)nc4C)o3)cnc21`, the ΔTm in experiment [1] was 0.37 °C; in experiment [2] it was -1.68 °C; in experiment [3] it was -0.03 °C; in experiment [4], 0.21 °C; in experiment [5], -0.23 °C; in experiment [6], 0.54 °C. Further, the values for the ΔTm in experiment [7] and in experiment [8] were -2.35 °C and 0.22 °C, respectively.

With `CC1C(C#N)=C(N)OC2=C1C(=O)CC(c1cccc3ccccc13)C2` (stereo not given), the ΔTm is 0.3 °C in experiment [1]; -2.09 °C in experiment [2]; -0.28 °C in experiment [3]; 3.72 °C in experiment [4]; 4.85 °C in experiment [5]; -2.01 °C in experiment [6]. Moreover, the ΔTm in experiment [7] was -0.97 °C; in experiment [8], -1.61 °C.

On to `COc1cc([C@@H]2Oc3c(O)cc([C@H]4Oc5cc(O)cc(O)c5C(=O)[C@@H]4O)cc3[C@H]2CO)ccc1O`, for which the ΔTm in experiment [1] is 0.61 °C; in experiment [2], -1.83 °C; in experiment [3], 0.16 °C; in experiment [4], 0.36 °C; in experiment [5], 3.53 °C; in experiment [6] it was 0.13 °C. Also, the ΔTm in experiment [7] was -1.74 °C; in experiment [8], 1.87 °C.

Regarding `CCOc1ccc(Cc2cc([C@@H]3O[C@H](CO)[C@@H](O)[C@H](O)[C@H]3O)ccc2Cl)cc1`, the ΔTm in experiment [1] is 0.64 °C; in experiment [2], -1.76 °C; in experiment [3], -0.13 °C; in experiment [4], -0.16 °C; in experiment [5], -0.82 °C; in experiment [6] it was 0.08 °C. In addition, the ΔTm is -2.13 °C in experiment [7] and -0.07 °C in experiment [8].

For `Cc1cc(OCc2nnc(SC3CCCC3)n2-c2cccnc2)ccc1-c1ccc(S(C)(=O)=O)cc1`, the ΔTm was -1.4 °C in experiment [1]; -2.52 °C in experiment [2]; 0.2 °C in experiment [3]; -0.2 °C in experiment [4]; -4.14 °C in experiment [5]; 0 °C in experiment [6]. Moreover, the ΔTm in experiment [7] is -1.26 °C; in experiment [8], 0.18 °C.

Turning to `COc1nc(N)nc(Nc2cc(S(N)(=O)=O)ccc2N[C@@H](c2cccc3c2OC(F)(F)O3)c2ncccc2Cl)n1`, the ΔTm was 1.16 °C in experiment [1]; -2.02 °C in experiment [2]; -0.4 °C in experiment [3]; 0.06 °C in experiment [4]; -3.33 °C in experiment [5]; -12.4 °C in experiment [6]. For the same compound, the ΔTm in experiment [7] is -1.68 °C; in experiment [8] it was 0.11 °C.

On to `O=C(C[C@@H](C(F)F)n1ccc(F)n1)N1CCC(O)(Cn2cnc3c(cnn3-c3ccc(F)cc3)c2=O)CC1`, for which the ΔTm in experiment [1] is 0.8 °C; in experiment [2], -3.01 °C; in experiment [3], 0.2 °C; in experiment [4] it was 0.03 °C; in experiment [5], -0.6 °C; in experiment [6], 0.27 °C. Also, the ΔTm is -2.33 °C in experiment [7] and 1.94 °C in experiment [8].

As for `C[C@H](CN[C@@H](C(=O)Nc1ccc(-c2cnn(C)c2)cn1)c1ccccc1)c1ccc(C#N)cc1`, the ΔTm in experiment [1] is -0.21 °C; in experiment [2], -5.89 °C; in experiment [3], -3.07 °C; in experiment [4], 1.03 °C; in experiment [5], -2.94 °C; in experiment [6] it was -4.97 °C. In addition, the ΔTm is -1.84 °C in experiment [7] and -1.37 °C in experiment [8].

Take `CC(=O)N[C@@H](CCCCNC(=O)CSCCNC(=O)CCNC(=O)[C@H](O)C(C)(C)COP(=O)(O)OP(=O)(O)OC[C@H]1O[C@@H](n2cnc3c(N)ncnc32)[C@H](O)[C@@H]1OP(=O)(O)O)C(N)=O`: the ΔTm in experiment [1] was 0.23 °C; in experiment [2], -2 °C; in experiment [3], -0.07 °C; in experiment [4], -0.41 °C; in experiment [5], -0.08 °C; in experiment [6], -0.01 °C. Also, the values for the ΔTm in experiment [7] and in experiment [8] were -0.37 °C and 1.51 °C, respectively.

Consider `N=C(N)SCc1ccc(CN2C(=O)C(=O)c3cc(C(F)(F)F)ccc32)cc1`, for which the ΔTm is -0.91 °C in experiment [1]; -2.92 °C in experiment [2]; 0.03 °C in experiment [3]; 0.19 °C in experiment [4]; -0.71 °C in experiment [5]; 0.42 °C in experiment [6]. For the same compound, the values for the ΔTm in experiment [7] and in experiment [8] were -1.8 °C and 0 °C, respectively.

As to `c1cncc(-c2cnn[nH]2)c1`, the ΔTm in experiment [1] was 0.48 °C; in experiment [2] it was -1.91 °C; in experiment [3], -0.01 °C; in experiment [4] it was -0.01 °C; in experiment [5] it was -0.3 °C; in experiment [6], 0.24 °C. Also, the ΔTm was -1.49 °C in experiment [7] and -0.2 °C in experiment [8].

`Cc1[nH]nc(C(F)(F)F)c1Cc1sc2c(c1C(=O)N1C[C@](C)(O)CO1)c(=O)n(C)c(=O)n2C(C)C`: the ΔTm in experiment [1] was 0.25 °C; in experiment [2], 1.76 °C; in experiment [3], 1.15 °C; in experiment [4] it was -0.46 °C; in experiment [5], -0.31 °C; in experiment [6], 0.35 °C. Further, the results for the ΔTm in experiment [7] and in experiment [8] were -1.82 °C and 1.02 °C, respectively.

Turning to `Cc1cc(C)c(CNC(=O)c2cc(-c3ccc(N4CCN(C)CC4)nc3)cc3c2c(C)cn3C(C)C)c(=O)[nH]1`, the ΔTm in experiment [1] was 0.38 °C; in experiment [2], -2.02 °C; in experiment [3] it was 0.39 °C; in experiment [4] it was 0.02 °C; in experiment [5], 0 °C; in experiment [6] it was 0.02 °C. In addition, the figures for the ΔTm in experiment [7] and in experiment [8] were -1.34 °C and -0.72 °C, respectively.

With `COC[C@H](NC(=O)c1ccn(S(C)(=O)=O)c1)C(=O)Nc1nc(-c2cccc(-c3ccn(C)n3)c2)cs1`, the ΔTm in experiment [1] was 0.67 °C; in experiment [2], -0.81 °C; in experiment [3], 0.17 °C; in experiment [4], 0.35 °C; in experiment [5], -3.25 °C; in experiment [6], 0.35 °C. Besides, the ΔTm in experiment [7] is -2.2 °C; in experiment [8], -1.12 °C.

On to `CC(C)(CNC(=O)c1cccc(-c2noc(C(F)(F)F)n2)c1)c1coc(-c2ccccc2)n1`, for which the ΔTm in experiment [1] is 0.61 °C; in experiment [2] it was -3.84 °C; in experiment [3] it was 0.39 °C; in experiment [4], 0.45 °C; in experiment [5] it was -8.42 °C; in experiment [6] it was -3.6 °C. Further, the results for the ΔTm in experiment [7] and in experiment [8] were -2.8 °C and -1.82 °C, respectively.

The values are drawn from ChEMBL document CHEMBL5724796, “Tm Shift (DSF) assay results for EUbOPEN Chemogenomics Library” (2024).
